# The list shows a part of the results. Inconclusive results are not listed. Activity calls are given as the source filed them. Calls follow the shape of the dose curve; as a rule, active = well fitted inhibition curve with a large enough effect; inconclusive = small, poorly fitted or top-dose-only effect; inactive = flat fitted curve, though single readings scatter.
# Molecular target: Thioredoxin reductase 1, cytoplasmic (Rattus norvegicus) (UniProt O89049)
# Assay: qHTS Assay for Inhibitors of Mammalian Selenoprotein Thioredoxin Reductase 1 (TrxR1): Hit Validation in Primary Screen
# Details: recombinant TrxR1, NADPH fluorescence consumption, selenite substrate
# Text: The selenoprotein thioredoxin reductase (TrxR; EC 1.8.1.9) is a FAD containing homodimeric pyridine nucleotide-disulfide oxidoreductase with many cellular roles. Together with NADPH and its prime substrate thioredoxin (Trx), the enzyme forms the core of the Trx system. The mammalian Trx system exerts a wide spectrum of functions including redox regulation, antioxidant defense, regulation of transcription factors as well as support of cell growth and replication. Many of these functions involve the reduction of Trx, which may subsequently reduce a number of different substrates including ribonucleotide reductase, peroxiredoxins or NFkB. […]
# Assay protocol: 2 uL of reagents (buffer in column 4 as negative control and 90 nM rTrxR1 in columns 1-3 and 5-48) were dispensed into Greiner black solid-bottom 1,536-well assay plates, followed by 1 uL of NADPH (400 uM final concentration) to each well. […] The plate was immediately transferred to a ViewLux high-throughput CCD imager (PerkinElmer), wherein kinetic measurements of NADPH fluorescence (Ex 340 nm, Em 450 nm) were acquired (8 minute kinetic read). Read 1 was utilized to assess the capacity of a compound to serve as an rTrxR1 substrate, i.e. a decrease in NADPH fluorescence compared to the no-compound background is an indication of a substrate behavior for that particular compound. […]
# Sequence of Thioredoxin reductase 1, cytoplasmic (Rattus norvegicus) (O89049 whole entry, looked up): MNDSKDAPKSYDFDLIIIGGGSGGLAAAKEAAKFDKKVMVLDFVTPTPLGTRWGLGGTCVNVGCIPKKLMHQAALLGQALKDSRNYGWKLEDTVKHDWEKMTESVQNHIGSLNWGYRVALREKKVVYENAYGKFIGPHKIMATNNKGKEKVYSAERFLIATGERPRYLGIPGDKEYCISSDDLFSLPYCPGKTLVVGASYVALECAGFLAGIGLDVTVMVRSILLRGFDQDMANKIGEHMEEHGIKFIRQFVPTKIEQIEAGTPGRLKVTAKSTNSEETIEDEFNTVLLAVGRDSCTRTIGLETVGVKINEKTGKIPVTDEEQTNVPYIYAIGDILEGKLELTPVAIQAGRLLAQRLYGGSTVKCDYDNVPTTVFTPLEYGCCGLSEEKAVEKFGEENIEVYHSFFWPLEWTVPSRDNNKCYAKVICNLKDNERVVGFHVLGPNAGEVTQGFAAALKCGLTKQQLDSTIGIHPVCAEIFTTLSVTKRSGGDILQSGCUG
smiles,measurement,value
CC1CCN(C(=O)c2ccc(S(=O)(=O)Cc3cc(F)ccc3F)c([N+](=O)[O-])c2)CC1,Potency,2.38 µM (active)

# — PubChem BioAssay AID652023 (National Center for Advancing Translational Sciences (NCATS), 2013)
